# Values joined by “and” are separate entries in the source; they are usually repeats but may differ in a detail not shown here. Equal values may be shown once. Records with an inconclusive call do not appear. A call without a number means that no potency is given here. Active and inactive are the calls of the source. Calls follow the shape of the dose curve; as a rule, active = well fitted inhibition curve with a large enough effect in the repeat runs; inconclusive = weak or mixed curves; inactive = no such curve, though single readings can be large or run the other way.
# Experiment: qHTS assay to identify small molecule antagonists of the thyroid receptor (TR) signaling pathway (AID 743065); also: nearly all actives have a fitted effect of over 55% in size
# Details: GH3.TRE-Luc, T3-stimulated luciferase inhibition, 23.5 h; series mostly up to 70.3 µM
# Description: U.S. Tox21 Program National Center for Advancing Translational Sciences [NCATS] NIH Chemical Genomics Center [NCGC] U.S. Environmental Protection Agency [EPA] National Institutes of Environmental Health Sciences [NIEHS] National Toxicology Program [NTP] U.S. Food and Drug Administration [FDA] Tox21 Assay Overview: Thyroid receptor (TR), a nuclear hormone receptor, plays an important role in development, proliferation, differentiation, metabolism, brain function, and cardiovascular system. […] To profile the Tox21 10K compound library in TR signaling, a cell-based GH3-TRE-Luc assay (GH3.TRE-Luc cell line, developed by the laboratory of Dr. Albertinka J. Murk, Wageningen University) was used to measure the inhibition of TR. GH3 (rat pituitary tumor) cells stably expressing a TR activity sensor consisting of two TR response elements and a luciferase reporter gene.
# Tox21 Assay Protocol Summary: GH3.TRE-Luc cells were dispensed at 1500 cells/4 uL/well into 1536-well white solid bottom plates using a Multidrop Combi dispenser (Thermo Fisher Scientific Inc., Waltham, MA). After the assay plates were incubated at 37 C for 4 hours, 23 nL of library compound or DMSO controls was transferred to the assay plates by a pintool station (Kalypsys, San Diego, CA), followed by addition of 1 ul of T3 (1 nM, final concentration in the wells) to stimulate TR transactivation. The assay plates were incubated at 37 C for 23.5 h, and then 1 uL of CellTiter-Fluor reagent (Promega, Madision, WI) of measuring cytotoxicity was added to each well using a Bioraptr Flying Reagent Dispenser (FRD) workstation (Beckman Coulter, Indianapolis, IN, USA). The plates were incubated at 37 C and 5% CO2 for additional 30 min, and fluorescence intensity was measured by a ViewLux plate reader (PerkinElmer, Shelton, CT). For measuring luciferase reporter gene activity, 4 uL of ONE-Glo Luciferase Assay reagent (Promega) was added to each well using a Bioraptr FRD (Beckman Coulter), followed by 30 min incubation at room temperature. The luminescence intensity of plates was recorded by a ViewLux plate reader (PerkinElmer, Shelton, CT).
# Potency is read from the fitted curve at half-maximal effect.
row,SMILES,Potency
1,C1CN2CCN1CC2,inactive
2,CN(C)CCO,inactive
3,COCCl,inactive
4,CCCN(CCC)N=O,inactive
5,CCCCN(CCCC)SN(C)C(=O)Oc1cccc2c1OC(C)(C)C2,21.7 µM (active)
6,Clc1cccc(Cl)c1Cl,inactive
7,Nc1ccccc1C(=O)O,inactive
8,CN(C)N=O,inactive
9,Oc1ccccc1Cl,inactive
10,CCCC1COC(Cn2cncn2)(c2ccc(Cl)cc2Cl)O1 (stereo not given),55.5 µM (active) and 54.5 µM (active)
11,Nc1ccc(Br)cc1,inactive
12,CC(C)C#N,inactive
13,COC(=O)c1ccccc1N,inactive
14,c1ccc2c(c1)Oc1ccccc1O2,inactive
15,c1ccc(-c2ccccc2)cc1,inactive
16,Cc1ccccc1O,inactive
17,CC(=O)C=C(C)C,inactive
18,CCN(CC)c1ccccc1,inactive
19,NCC(O)c1ccc(O)cc1 (stereo not given),inactive
20,Cc1cc(-c2cc(C)c(N)c(C)c2)cc(C)c1N,inactive

row,SMILES,Potency
1,Cc1[nH]c(=O)n(C(C)(C)C)c(=O)c1Cl,inactive
2,CCCCN(CC)C(=O)SCCC,inactive
3,CC(C#N)CCC#N (stereo not given),inactive
4,ClCc1cccnc1,inactive
5,CC(C)OC(=O)Nc1cccc(Cl)c1,inactive
6,CCCCOC(=O)c1ccccc1C(=O)OCCCC,inactive
7,CN(N=O)c1ccccc1,inactive
8,CN=C=S,inactive
9,C#CC(C)(C)NC(=O)c1cc(Cl)cc(Cl)c1,inactive
10,COC(=O)c1ccccc1C(=O)OC,inactive
11,CC(C)(Cl)Cl,inactive
12,CC(C)(C)C(O)(CCc1ccc(Cl)cc1)Cn1cncn1 (stereo not given),61.9 µM (active) and 61.1 µM (active)
13,CC(C)=C[C@@H]1[C@@H](C(=O)OCc2coc(Cc3ccccc3)c2)C1(C)C,inactive
14,CCOP(OCC)OCC,inactive
15,O=c1[nH]c2ccccc2c(=O)o1,inactive
16,CC(C)C1(C)N=C(c2nc3ccccc3cc2C(=O)O)NC1=O (stereo not given),inactive
17,O=[N+]([O-])c1ccc(Oc2ccc(Cl)cc2Cl)cc1,inactive
18,CCCCCCCCCl,inactive
19,CCC[N+](=O)[O-],inactive
20,O=NN1CCCCCCC1,inactive

# From PubChem BioAssay (Tox21)
